Measured values: the supplement of paper PMC3334620
Whole data set: some 33,000 sequences, median “E-score (-0.5 to 0.5)” near -0.0059, cut for the highest 2% near 0.26. The list comes from a sample in which the highest values are over-represented; it also holds similar and randomly drawn sequences.

Biological target: T1, Cin5 (UniProt P40917)
T1 sequence: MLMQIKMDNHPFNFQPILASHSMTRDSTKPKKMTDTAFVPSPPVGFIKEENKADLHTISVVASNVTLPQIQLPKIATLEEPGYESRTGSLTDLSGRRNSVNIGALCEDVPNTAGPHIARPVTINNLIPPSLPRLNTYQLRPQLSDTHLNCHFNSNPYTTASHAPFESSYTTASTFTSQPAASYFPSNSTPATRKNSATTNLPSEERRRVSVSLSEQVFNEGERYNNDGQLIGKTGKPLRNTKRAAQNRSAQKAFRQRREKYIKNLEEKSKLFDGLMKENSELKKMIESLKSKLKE
Assay: PBM E-score (8-mer binding enrichment) (E-score (-0.5 to 0.5)); higher = stronger / more preferred TF binding
Conditions: protein concentration: 100 nM; construct: GST-full length
Method: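 Universal 'all 10-mer' protein binding microarrays (Agilent AMADID 015681) probed with GST-tagged S. cerevisiae TFs (full-length or DBD) made by in vitro transcription/translation (PURExpress), about 100-200 nM. Bound TF was detected with fluorescent anti-GST. Each ungapped 8-mer (which stands for itself and its reverse complement) is scored by the PBM enrichment score (E-score), a modified Wilcoxon-Mann-Whitney statistic from -0.5 to +0.5, computed with the Universal PBM Analysis Suite. Scale: above 0.35 generally sequence-specific binding.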

Sequence | PBM E-score
AATGGCAT | 0.32
ACTGCCCC | -0.125
GTGCAAGA | 0.0774
CAGCGTAA | 0.0543
TTCCTAAA | -0.157
GTGCTCGA | -0.0887
CGGTTTGA | -0.0691
CCTTGCAC | -0.0869
ATGAATGC | 0.167
AACGCACT | -0.037
CCTAGGGC | -0.254
AGGTAATC | 0.313
GATATAAA | 0.0539
AAACATAG | -0.0763
ACTCTTGC | -0.108
ATTTTGTA | 0.286
CGACTGGA | -0.167
CTGTAGCA | -0.13
ATCCGTTA | 0.29
AGATGGAA | 0.167
AGGCGGCG | -0.0941
ATTATAAA | 0.195

Sequence | PBM E-score
ACCGCCAA | -0.0388
ACTTAGAC | 0.0559
AGATATAG | 0.149
AAATCCAA | 0.117
ACGAAGAA | 0.284
AGGGCCAC | -0.194
ACGCTAAC | 0.0232
TAATCCAA | 0.283
GCACTCGA | 0.0449
GTCGCGAC | 0.317
AAGTCAGA | 0.0006
ACGGAAAC | -0.00025
ATTAACAC | 0.271
GCTTACCC | 0.00966
CCTTCATC | -0.183
GATATTCC | 0.0678
TATATTAA | 0.287
CGTATTAC | 0.214
ATTCTTAG | -0.0605
CCCACGTA | -0.0439
TAAAAACA | 0.174
CCCAGTTC | 0.175

Sequence | PBM E-score
TAAGCACA | 0.314
ATACAGGG | 0.121
TCGGCCGA | 0.0246
GCGCGGCC | -0.0214
ATTACTGA | 0.108
GTTAATAA | 0.186
TAATATAA | 0.355
AGCTTCCT | 0.00798
CCCGATAG | -0.0593
CAATTACA | 0.242
TAAAGATA | 0.171
CCAGCGAG | -0.0473
GTTGCGTA | 0.068
ATTTTATG | 0.208
ATTACGAA | 0.295
CATAAATG | -0.125
AATCGTCG | 0.14
GTATAATA | 0.253
ATTAATGC | 0.19
ATTGAGTA | 0.262
GCTTACCA | 0.381
ACCATTGG | 0.0343

Sequence | PBM E-score
CCATCACG | -0.0302
AAAGCGTC | -0.113
ATATCATA | 0.288
AGGAATGA | 0.0586
ATAATACC | 0.258
GATCTCAA | 0.112
ATATAGTC | 0.258
TAAGCGTA | 0.126
TCCTTACA | -0.021
AACCCTAT | 0.107
TATGTCGA | 0.0777
ATTTCGAA | 0.188
ATGCTTCG | -0.0239
AGCTGTAG | 0.139
GGGGATTA | 0.253
CCGCCTAA | -0.0943
GCGCATTA | 0.147
AAAAAATA | 0.213
GTTATCTA | 0.131
CCTGCAGG | -0.134
AAAAAACA | 0.284
GTATGATA | 0.275

Sequence | PBM E-score
ACGCTTAT | 0.101
ATTACGGC | 0.181
AAGTAATA | 0.247
CATATTAG | 0.16
CACTTACA | 0.127
AACAAGAT | 0.146
CAATATTG | 0.205
CCACGCAG | -0.0201
CGGAAATA | 0.33
CAATAATG | 0.0624
CCACATAG | -0.0996
CCGCCGAC | -0.119
ATTGCGTA | 0.287
GAATAACA | 0.26
GAGGCGAC | -0.213
CTTTGTAA | 0.115
AGCAATTC | 0.0771
TATAATAA | 0.241
ATATGCGG | 0.148
CGTAGATA | 0.0684
AACAGTCA | -0.041
ACCAATAT | 0.323
